Bioassay records from PubChem.
This is a sample that favours compounds with a hit; in the whole collection about 4.1% have one here.
PolyA inh – blocks polyadenylation in yeast reporter cells | 300,000 tested, 0.02% active | activity score, % at 12 µM | S. cerevisiae SKY197-pL101 polyadenylation reporter, beta-gal luminescence; efflux-impaired pdr1/pdr3 knockout yeast; score 100 = 6 SD above DMSO;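 active = lowest replicate activity score at least 50, where 100 means six control SD above control mean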;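 also: yeast exposed to compound for 9 h at 30 °C; higher score means more reporter readthrough which indicates perturbed polyadenylation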
IDE cell inh – cellular human IDE inhibition; 320,000 tested, 0.41% active; inhibition, % at 5.59 µM; P14735; HEK cells, FAbetaB cleavage, fluorescence polarization;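 active = percent inhibition above the average of all tested compounds plus 3 SD, set per screening campaign, cut at about 16% in these data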;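 also: IDE supplied by intact live HEK cells; FP after avidin binding of uncleaved biotin substrate so inhibition keeps polarization high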
Target sequence (P14735 whole entry, looked up): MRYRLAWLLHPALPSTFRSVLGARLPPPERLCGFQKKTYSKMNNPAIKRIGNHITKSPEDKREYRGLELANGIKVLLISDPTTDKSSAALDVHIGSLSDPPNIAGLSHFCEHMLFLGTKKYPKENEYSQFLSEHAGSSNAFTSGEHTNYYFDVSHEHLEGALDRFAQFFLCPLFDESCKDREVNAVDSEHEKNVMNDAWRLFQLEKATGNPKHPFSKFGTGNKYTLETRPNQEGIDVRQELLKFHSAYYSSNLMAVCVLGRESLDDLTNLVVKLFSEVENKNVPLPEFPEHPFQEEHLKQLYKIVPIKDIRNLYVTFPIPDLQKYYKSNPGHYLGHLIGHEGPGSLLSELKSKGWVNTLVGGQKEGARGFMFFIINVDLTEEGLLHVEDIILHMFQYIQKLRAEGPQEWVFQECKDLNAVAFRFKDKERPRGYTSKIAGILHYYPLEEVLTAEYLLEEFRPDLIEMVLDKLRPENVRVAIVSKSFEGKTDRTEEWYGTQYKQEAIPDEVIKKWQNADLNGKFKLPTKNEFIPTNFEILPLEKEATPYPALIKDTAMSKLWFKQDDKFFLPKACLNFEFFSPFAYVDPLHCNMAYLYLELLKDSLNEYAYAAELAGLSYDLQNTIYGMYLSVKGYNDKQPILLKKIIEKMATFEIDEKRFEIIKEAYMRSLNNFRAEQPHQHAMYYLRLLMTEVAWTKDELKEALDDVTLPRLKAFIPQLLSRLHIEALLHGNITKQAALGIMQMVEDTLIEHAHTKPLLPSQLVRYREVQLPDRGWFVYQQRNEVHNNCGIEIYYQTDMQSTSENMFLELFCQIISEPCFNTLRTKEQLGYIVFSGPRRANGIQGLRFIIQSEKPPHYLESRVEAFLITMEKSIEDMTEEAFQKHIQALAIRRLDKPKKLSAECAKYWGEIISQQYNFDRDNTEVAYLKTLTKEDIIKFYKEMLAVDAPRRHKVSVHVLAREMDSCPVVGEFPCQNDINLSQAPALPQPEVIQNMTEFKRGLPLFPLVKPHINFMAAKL
ALR inh – human ALR oxidase inhibition via reduced H2O2 | AID 485317 | P55789 | purified ALR, DTT oxidation, H2O2 HRP-luminol luminescence | inhibition, % (no concentration beside the values) | 290,000 tested, 3.8% active;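 active = mean replicate inhibition above about 79%, with every replicate also reaching it, limit read from the data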
CaV13 ICDI inh – Primary screen for inhibitors of IQ motif and Ca2+-dependent inactivation inhibitor domain binding in CACNA1D, Förster resonance energy transfer in living cells, …; HEK cells, CFP/YFP FRET ICDI-IQ, plate reader, 10 min; percent FRET-ratio fall versus neutral wells; inhibition, % at 12.3 µM; 340,000 tested, 0.098% active;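 active = mean replicate inhibition of at least 30% and at least 1% of replicates passing that level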
IDE cell activ – activators of human insulin-degrading enzyme in cells | activation, % at 5.96 µM | P14735 | HEK cells, FAbeta-B cleavage, fluorescence polarization; 0% vehicle, 100% cell-free pure enzyme wells | AID 493087 | 340,000 tested, 0.073% active;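 active = activation above the mean of all tested compounds plus 3 SD, set per screening campaign, cut at about 17% in these data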
M18AAP inhibitor – PfM18AAP enzyme inhibition | inhibition, % at 7.35 µM | 290,000 tested, 1.2% active | recombinant PfM18AAP, H-Glu-NHMec fluorogenic cleavage | AID 1822;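 active = inhibition above the campaign mean inhibition over all tested compounds plus 3 SD, cut at about 28% in these data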
Large screens that a line does not name were inactive.

CCN1CCN(Cc2ccc(NC(=O)c3cc(NC(=O)N4CCNC4=O)cc(OC)c3)cc2C(F)(F)F)CC1	none (no result: M18AAP inhibitor)
CC(c1n[nH]c(=S)n1-c1ccc(F)cc1)N1CCCCC1 (centres undefined)	ALR inh 90.7
CNNC(=S)Nc1cccc(C(F)(F)F)c1	PolyA inh inconclusive, M18AAP inhibitor 29 (no result: IDE cell activ)
Cc1ccc(N2C(=O)CN(Cc3ccccc3)C2=S)cc1C	none
Cc1nnc2sc(SCC(=O)Nc3ccc(Cl)cc3)nn2c1=O	ALR inh 93
COc1cccc(/C=N/NC(=O)Cn2nc(C)c([N+](=O)[O-])c2C)c1O	ALR inh 88
COc1ccc(Nc2c3c(nc4ccc(C)cc24)CCC3)cc1	none (no result: ALR inh)
NC(=S)NNc1cccc(Cl)c1	ALR inh 97.9
CCN1C=CC2=C(C#N)C(N)C(C#N)(C#N)C(c3ccccc3C(F)(F)F)C2C1 (centres undefined)	none (no result: CaV13 ICDI inh)
S=c1[nH]nc(CNc2ccc(Cl)cc2)n1Cc1ccccc1	ALR inh 99
COc1cc2c(CCNC(C)=O)c[nH]c2cc1O	ALR inh 80.2 (no result: M18AAP inhibitor)
CC[n+]1c(/C=C2/C=C(C)CC(C)(C)C2)sc2ccc(OC)cc21	ALR inh inconclusive (no result: CaV13 ICDI inh)
Cn1c(=O)c(=O)n(C)c2cc(S(=O)(=O)CCC(=O)NCc3ccccc3)ccc21	ALR inh 99
O=C(NCC(=O)N(c1ccc(F)cc1)C(C(=O)NC1CCCC1)c1cccnc1)c1ccco1 (centres undefined)	none
CC(C)C(CCN1C(=O)c2ccccc2C1=O)c1ccco1 (centres undefined)	ALR inh 90.0
O=C(CC1Oc2ccccc2NC1=O)NCCc1ccccc1 (centres undefined)	ALR inh 86
CCOc1cc2[nH]c(=S)n(C3CCN(Cc4ccccc4)CC3)c(=O)c2cc1OCC	none
Cc1cc(C)n2nc(C(=O)N3CCN(c4ccc([N+](=O)[O-])cc4)CC3)nc2n1	ALR inh 97
CSC(=S)NN=C(C)c1cccc(C)n1	none (no result: PolyA inh, IDE cell inh, ALR inh, M18AAP inhibitor)
Cn1ccnc1SCC(=O)Nc1cc(S(=O)(=O)N2CCOCC2)ccc1Cl	ALR inh 98
COCCNC(=O)C(=O)c1cc(C)n(-c2ccc([N+](=O)[O-])cc2)c1C	ALR inh 97
CC1=C(C(=O)N2CCCCCC2)CC(CC(=O)NCCN2CCOCC2)C(=O)N1Cc1ccc(F)cc1 (centres undefined)	none (no result: PolyA inh, IDE cell inh, ALR inh, IDE cell activ, M18AAP inhibitor)
COc1ccccc1NC(=O)c1cc(=O)[nH]c2ccccc12	ALR inh 99.0
CCCCCCn1c(SCC(C)C)nc2c1c(=O)[nH]c(=O)n2C	none (no result: ALR inh, CaV13 ICDI inh)
CS/C(=N\S(=O)(=O)c1cccs1)Nc1cccc(Cl)c1C	PolyA inh 85.9
COc1ccc(-c2ccccc2)cc1NCc1ccccc1C	none (no result: ALR inh)
Cc1ccc(N=C2C(=S)N(c3ccc(C)cc3)C(=N)N2/N=C/c2ccc(Cl)cc2)cc1	ALR inh 95.8
Cc1cc(C(=O)NCCC(c2ccccc2)c2ccccc2)c(C)o1	none
CCCS(=O)(=O)NC(=O)C1(C)CCN(C(=O)c2cc(C)on2)C1 (centres undefined)	none (no result: PolyA inh, IDE cell inh, ALR inh, IDE cell activ, M18AAP inhibitor)
CCCCN1C(=O)C(CC(=O)NCCCN(C)C)CC(C(=O)N2CCCCCC2)=C1C (centres undefined)	none (no result: PolyA inh, IDE cell inh, ALR inh, IDE cell activ, M18AAP inhibitor)
NC(=O)c1ncn([C@@H]2O[C@H](CNCc3cccn3-c3ccncc3)[C@@H](O)[C@H]2O)n1	none (no result: PolyA inh, IDE cell inh, ALR inh, M18AAP inhibitor)
CCc1ccccc1NC(=O)CSc1nc2ccccc2n1CC(=O)N(C)C	none (no result: IDE cell inh, ALR inh)
CCOC(=O)CCc1c(C)c2ccc(O)cc2oc1=O	ALR inh 81
Cc1cc(SCC(=O)NC(=O)NCc2ccco2)nc2ccccc12	ALR inh 97.6
CCN(c1ccc(NC(=O)COC(=O)CCC(=O)c2ccc(F)cc2)cc1)C(C)C	ALR inh 93 (no result: CaV13 ICDI inh)
CN(C)c1ccc(CN(CC2CCCO2)C(=O)c2cccs2)cc1 (centres undefined)	ALR inh 92
NC(=Nc1ccc(N)cc1)C(N)=Nc1ccc(N)cc1	ALR inh 99
CN(C)S(=O)(=O)c1cccc(-c2cn3cccnc3n2)c1	ALR inh 98.6
C=CCNc1nc(C(=O)OCC(=O)c2ccc(Cl)cc2)cs1	ALR inh 97.6 (no result: M18AAP inhibitor)
O=C(Nc1c2c(nn1-c1ccccc1)CS(=O)(=O)C2)c1cccs1	none
COC(=O)C1=C(C)N(Cc2ccccc2C(F)(F)F)C(=NCc2ccc(OC)cc2)NC1c1cccc(Cl)c1 (centres undefined)	none (no result: PolyA inh, IDE cell inh, ALR inh, IDE cell activ, M18AAP inhibitor)
COc1ccccc1-n1nnnc1SCC(=O)NCC1(N2CCCCC2)CCCCC1	none (no result: PolyA inh, IDE cell inh, ALR inh, M18AAP inhibitor)
O=c1cc(-c2cccc3ccccc23)[nH][nH]1	ALR inh 88
O=C(O)c1ccc(CSc2nc3ccccc3o2)cc1	ALR inh 97
O=C(O)CC/C(=N\Nc1ccc(S(=O)(=O)N2CCCC2)cc1[N+](=O)[O-])c1cccs1	none (no result: PolyA inh, IDE cell inh, ALR inh)
O=C(CSc1n[nH]c(=O)n1Cc1ccco1)Nc1ccccc1	none (no result: IDE cell activ)
C=CCc1ccccc1OCC(O)CN1CCN(CCN2C(=O)c3cccc4cccc(c34)C2=O)CC1 (centres undefined)	none
COc1cc(/C=C(\C#N)c2nc3c(s2)CCCC3)ccc1O	IDE cell inh 145.6 (no result: ALR inh, CaV13 ICDI inh, IDE cell activ)
CCOC1=NN(c2ccc(Cl)cc2)C(=O)/C1=C\N(C)C	none
O=S1(=O)N[C@H](Cc2ccccc2)COc2cc(N3CCN(Cc4ccccc4F)CC3)ccc21	none (no result: PolyA inh, IDE cell inh, ALR inh, IDE cell activ, M18AAP inhibitor)
Cc1ccc(CCNc2ccc3ccccc3c2)cn1	ALR inh 99 (no result: CaV13 ICDI inh)
CC(=O)c1cc(C(=O)Nc2ccc(C(=O)O)cc2)oc1C	none (no result: CaV13 ICDI inh)
CCNc1nc(NCC)n2c(SCC(=O)Nc3ccccc3F)nnc2n1	none (no result: ALR inh, M18AAP inhibitor)
COc1ccc(NC(=O)COC(=O)CN2C(=O)C3CCCCC3C2=O)cc1 (centres undefined)	none (no result: PolyA inh, IDE cell inh, ALR inh, IDE cell activ, M18AAP inhibitor)
NC(=O)Nn1c(CCC(=O)O)ccc1-c1ccc(Cl)cc1	none
Cc1cs/c(=N\N=C\c2ccccc2)n1Cc1ccco1	ALR inh 83.7 (no result: PolyA inh)
O=C(CNc1cccc(S(=O)(=O)N2CCCCCC2)c1)Nc1cccc([N+](=O)[O-])c1	none (no result: PolyA inh, ALR inh, M18AAP inhibitor)
Cc1nc2ccccc2n1Cc1ccc(Cl)cc1	none
Cc1nnc(N/N=C/c2ccc(-c3ccccc3F)o2)n1N	M18AAP inhibitor 52.2
Cc1cc(C)c(NC(=S)N(CCN(C)C)Cc2cccs2)c(C)c1	none (no result: ALR inh)
Cn1ncc2c(=S)[nH]c(=S)[nH]c21	none (no result: PolyA inh, IDE cell inh, ALR inh, IDE cell activ, M18AAP inhibitor)
Cc1ccc2nc(C)cc(N/N=C/c3cccc(O)c3)c2c1	ALR inh 99.2
Nc1sc(-c2ccccc2)cc1-c1n[nH]c(=S)n1C1CCCCC1	ALR inh 97.8 (no result: IDE cell activ)
O=C(Cn1cnc2ccccc2c1=O)NCCC(=O)N1CCN(c2ccccc2)CC1	ALR inh 96
